Sampled rows, rich in hits. Any-hit rate of the full collection: about 8%.
MARV entry inh: Marburg virus entry inhibition; Potency, µM (titrated, usually from 37.8 µM), for the others: at the highest dose activity change, negative = inhibition, actives largely listed as inhibitors; 300,000 tested, 1.8% active; Marburg virus pseudotyped entry inhibition, cell reporter; AID 540276; calls by dose curve; tested in HEK293 cells; also: potency is read from the fitted curve at half-maximal effect; % is scaled to controls: 0 for no effect and ±100 for the full control effect
HCMV inh: inhibitors of human cytomegalovirus; 410,000 tested, 4.5% active; HFF cells, HCMV-luciferase reporter, 72 h; hits give low values; activity change, negative = inhibition, % at 57.5 µM; in the data active = activity change below about -60%; inconclusive = no clear call, values can overlap the other calls; inactive = above about -39%; also: % is scaled to controls: 0 for no effect and ±100 for the full control effect
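Two-dose cell screen: HFF monolayers treated with compounds and infected with luciferase-expressing HCMV at 1 PFU/cell, 72 h at 37C, then lysed for luciferase measurement.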
SARS PLpro yeast: blocks SARS-CoV papain-like protease in a yeast assay; S. cerevisiae expressing SARS-CoV PLpro, growth rescue; Potency, µM (highest dose often 32.9 µM), for the others: at the highest dose activity, positive = growth rescue, most hits filed as activators; 330,000 tested, 0.19% active; AID 485353; calls by dose curve; also: potency is read from the fitted curve at half-maximal effect; 0% is about no effect; nearly all actives have a fitted effect of over 55% in size
FMDV inh: foot and mouth disease virus antiviral activity; 410,000 tested, 1.2% active; Potency, µM (doses to about 57.9 µM), inactives show at the top dose activity change, negative = inhibition, most hits filed as inhibitors; FMDV antiviral cell-based qHTS; calls by dose curve; tested in HEK293T cells; also: read-out not given here; potency is read from the fitted curve at half-maximal effect; % is scaled to controls: 0 for no effect and ±100 for the full control effect; nearly all actives have a fitted effect of over 45% in size
Lassa entry inh: blocks Lassa virus binding to or entry into cells | 300,000 tested, 1.2% active | Lassa virus pseudotype entry inhibition, cell reporter | AID 540256 | Potency, µM (titrated, usually from 37.9 µM), for the others: top-dose activity change, negative = inhibition, hits mostly inhibitors; calls by dose curve; tested in HEK293 cells; also: potency is read from the fitted curve at half-maximal effect; % is scaled to controls: 0 for no effect and ±100 for the full control effect; nearly all actives have a fitted effect of over 50% in size
HCV inh: blocks hepatitis C virus; Potency, µM (top dose mostly 41.8 µM), inactives show at the highest dose activity change, negative = inhibition, actives largely listed as inhibitors; AID 651820; Huh7.5.1 HCVcc-Cre infection, luciferase reporter, 44 h; 340,000 tested, 3.4% active; active = well fitted inhibition curve with a large enough effect; inconclusive = small, poorly fitted or top-dose-only effect, or another doubt; inactive = no such curve, though single readings can be large or run the other way; also: potency is read from the fitted curve at half-maximal effect; % is scaled to controls: 0 for no effect and ±100 for the full control effect
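Seed cells (1,000/well) for 4 h; treat with compound and infect with HCVcc-Cre, moi about 0.5. Incubate 44 h, then detect luciferase activity.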
Active calls of the source: *; ? = inconclusive; · = not tested or not shown; [ ] = dose if it differs, or a comment.

SMILES	MARV entry inh	HCMV inh	SARS PLpro yeast	FMDV inh	Lassa entry inh	HCV inh
COc1cccc(/C=N/NC(=O)c2c(C)nc3ccc(Cl)cn23)c1O	1µM*	-99*	6%	11%	?	2.5µM*
COc1ccc(C(=O)N2CCN(Cc3ccc4c(c3)OCO4)CC2)cc1OC	·	?	8%	?	·	?
O=[N+]([O-])c1cc(C(F)(F)F)ccc1Cl	·	-69*	-5%	-16%	·	?
COc1ccccc1CNc1ccc(-c2nc(-c3ccccn3)no2)cc1[N+](=O)[O-]	-16%[46.1 µM]	35	·	44%	25%[46.1 µM]	·
Cc1ccc(NC(=O)c2ccc(CN3CC(=O)N4CCCCC4C3=O)cc2)cc1C (stereo not drawn)	·	142	·	7%	2%[46.1 µM]	·
CCOC(=O)/C(C#N)=C/c1c(Oc2cccc(C)c2)nc2c(C)cccn2c1=O	23%	-20	-2%	-14%	5%	43%
NCCC(=O)N1c2ccccc2Sc2ccc(Cl)cc21	·	35	5%	-26%	·	?
O=C(Nc1ccc2nn(-c3ccc(F)cc3)nc2c1)c1cccc2c(Cl)cccc12	0%[46.1 µM]	13	·	0%	15%[46.1 µM]	·
O=C1CCC2=C(O1)C(O)=C(O)CC2	8%	·	·	·	·	·
C=C1C(=O)OC2C=C(CO)C3OC3C3OC3(C)CC(OC(=O)/C(=C/C)COC(C)=O)C12 (stereo not drawn)	2.5µM*	-100*	·	7.9µM*	?	?
Cc1ccc(N(CC(=O)N2CC(=O)Nc3ccccc32)S(=O)(=O)c2ccc3c(c2)OCCO3)cc1	7%	-63*	-19%	5%	?	9%
CCN(CC)CCNc1nc(-c2ccc(OC)cc2)c(-c2ccc(OC)cc2)s1	·	-39	0%	-20%	·	?
NC(=O)c1c(NC(=O)c2ccncc2)sc2c1CCCC2	·	10	-4%	18%	·	13µM*
CCCc1cc2c(=O)c(-c3ccc4c(c3)OCCO4)coc2cc1OS(C)(=O)=O	?	-60*	-17%	-5%	?	10µM*
CSc1nnc(CNC(=O)/C=C/c2ccccc2Cl)n1-c1ccc(F)cc1	·	·	·	-2%	·	·
Cc1cc(C)c(NC(=O)c2ccc3nccnc3c2)c(C)c1	0%[46.1 µM]	-72*	-6%	3%	4%	3%
Brc1ccc(-c2csc(-c3c[nH]c4ccccc34)n2)cc1	?	-10	-6%	29%	-7%	6.3µM*
CC(=O)c1ccc(N2CCN(c3ccccc3O)CC2)c([N+](=O)[O-])c1	?	-6	-7%	?	11%	-23%
CCOC(=O)C1CCN(CC(O)COCc2ccc3c(c2)OCO3)CC1 (stereo not drawn)	·	-6	4%	-4%	·	-3%
Nc1nc(CN2CCN(c3ccccc3)CC2)nc(Nc2ccc(Cl)cc2)n1	·	-65*	-1%	32µM*	·	13µM*
CSc1ccc(C(=O)C2CCCN(C(=O)c3nn(C)c(=O)c4ccccc34)C2)cc1 (stereo not drawn)	?	-25	-2%	?	?	13µM*
Cc1ccc(-n2c3nc(=O)[nH]c(=O)c-3cc3cc([N+](=O)[O-])ccc32)cc1	?	-23	3%	32µM*	?	31%
O=C(c1cccc(Cl)c1)N1CCC(=O)N([C@H](COCc2ccccc2)Cc2ccccc2)CC1	·	20	·	-7%	·	·
Cc1ccccc1-n1c(/C=C/c2c(C)n(C)c3ccccc23)nc2ccccc2c1=O	·	-19	·	-27%	-5%[46.1 µM]	·
COC(=O)c1cc2c(cc1NC(=O)c1cnn(-c3ccccc3)c1-n1cccc1)OCO2	-6%[46.1 µM]	1	·	2%	16%[46.1 µM]	·
SMILES	MARV entry inh	HCMV inh	SARS PLpro yeast	FMDV inh	Lassa entry inh	HCV inh
Cc1cccc(N(CC(=O)Nc2ccccc2-c2ccccc2)S(=O)(=O)c2ccccc2)c1C	?	-61*	8%	-25%	-29%	?
COc1ccc(-c2cc3ccccc3n2CC(O)CN2CCCCC2)cc1 (stereo not drawn)	·	-81*	-3%	-33%	·	-8%
CC(=O)OC1CCC2(C)C3CCC4(C)C(C(C)=O)CCC4C3CC3OC32C1 (stereo not drawn)	4%[46.1 µM]	-61*	·	-17%	-1%[46.1 µM]	7%
O=C1C2C(c3ccccc3)C=CC(c3ccccc3)C2C(=O)N1CCCO (stereo not drawn)	1%	-21	-5%	32µM*	1%	6%
O=C(CSc1nc2nc3c(cc2c(=O)n1-c1ccccc1)CCCC3)Nc1cccc2ccccc12	?	-32	14%	-22%	4%	?
COc1cc(/C=N/NC(=O)c2cc(-c3ccccc3)nc3ccccc23)ccc1O	?	-67*	-2%	2%	?	-9%
COc1cc(CNc2ccc(O)cc2)cc(Br)c1OCc1ccccc1	·	-39	-4%	-14%	·	?
COCCN1C(=O)C2=C(C1=O)C1N(C)c3ccccc3[C@@]13C[C@@H](CO)N(C(C)=O)C3=N2 (stereo partly drawn)	14%[14.2 µM]	·	·	·	·	·
Clc1ccccc1CNc1ncnc2c1c(-c1ccccc1)cn2-c1ccccc1	·	-28	·	-17%	-23%[46.1 µM]	·
CC(=O)c1ccc(OC(=O)C2c3ccccc3Oc3ccccc32)cc1	?	1	0%	-16%	20%	15%
CCCCc1c(C)c(C#N)c2[nH]c3ccccc3n2c1=O	?	-73*	-27%	22µM*	?	-17%
CCN(CC)CCCN(C(C)=O)c1nc(-c2cc(OC)ccc2OC)cs1	?	?	2%	33%	17%	6.3µM*
Cc1ccc(NC(=O)/C=C/c2ccc(S(=O)(=O)N3CCOCC3)cc2)cc1S(=O)(=O)N(C)C	?	-74*	·	35µM*	?	?
CCC(=O)N1CCc2cc(CNC(=O)c3ccccc3C)ccc21	·	65	·	32%	1%[46.1 µM]	·
O=C(O)/C=C/C(=O)c1ccc2c(c1)CCc1ccccc1-2	·	-61*	-1%	?	·	13µM*
CCN(CC(=O)Nc1c(C(=O)OC)[nH]c2ccc(C)cc12)c1ccc2c(c1)OCO2	-18%	-5	20%	-25%	-20%	8.9µM*
Cc1noc(C)c1S(=O)(=O)NCCc1csc2nc(-c3ccc(Cl)cc3)nn12	·	40	·	-2%	-1%[46.1 µM]	·
COCC1CCN(C(=O)c2cc(COc3ccc4ncccc4c3)on2)CC1	-19%[46.1 µM]	-75*	0%	?	?	1.1µM*
COc1cc(O)c(C(C)=O)c(CC(=O)O)c1	·	17	2%	-14%	·	3.2µM*
CS(=O)(=O)N1CCN(c2ccccc2NC(=O)c2ccc(-c3ccc(Br)cc3)o2)CC1	-17%	0	5%	-4%	-22%	6.3µM*
COc1ccccc1C(=O)Oc1c(Sc2ccccc2)c(C)nn1C(C)(C)C	-15%[46.1 µM]	27	·	?	-3%[46.1 µM]	·
CC(C)CON=C1C[C@@H](O)[C@@H](O)[C@@H]2[C@H]3C(=O)N(c4cccc(Oc5ccccc5)c4)C(=O)[C@@H]3CC[C@H]12	-1%[14.2 µM]	·	·	·	·	·
Cc1cc(C)c2ccc(N)nc2c1O	?	-105*	-5%	-14%	?	11µM*

Bioassay records deposited in PubChem by National Center for Advancing Translational Sciences (NCATS).
